The sample as a whole holds a higher share of hits than the screen did.
Sfp inh – Sfp phosphopantetheinyl transferase inhibition. hit rate 3.5% among 310,000. Biochemical Sfp PPTase activity, qHTS. Potency, µM, most hits filed as inhibitors. Q9F4F7;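 note: the enzyme is Sfp with the accession as filed and its product quenches rhodamine fluorescence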
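Fluorescence-quenching assay with 15 nM Sfp, 5 uM rhodamine-CoA and 12.5 uM BHQ-2-labelled ybbR peptide in pH 7.6 Hepes/MgCl2 buffer. Enzyme was pre-incubated with compound for 15 min at room temperature. Rate was taken from the 30-min fluorescence change (525/598 nm).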
VDR inhibitor – inhibitors of human vitamin D receptor; VDR-SRC2-3 peptide fluorescence polarization, 2 h; P11473; hit rate 0.93% among 400,000; AID 504847; Potency, µM, hits mostly inhibitors
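After 23 nl compound addition and a short centrifugation, plates sat for 2 hours at ambient temperature; polarization of fluorescence then indicated loss of VDR binding to peptide SRC2-3.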
G9a block – G9a (human) methyltransferase inhibition; Potency, µM (top dose mostly 102 µM), actives largely listed as inhibitors; Q96KQ7; hit rate 8.8% among 350,000; G9a H3K9 monomethylation, AlphaScreen, 2 h; note: nearly all actives have a fitted effect of over 75% in size
Target sequence (Q96KQ7 913-1193 limits assumed): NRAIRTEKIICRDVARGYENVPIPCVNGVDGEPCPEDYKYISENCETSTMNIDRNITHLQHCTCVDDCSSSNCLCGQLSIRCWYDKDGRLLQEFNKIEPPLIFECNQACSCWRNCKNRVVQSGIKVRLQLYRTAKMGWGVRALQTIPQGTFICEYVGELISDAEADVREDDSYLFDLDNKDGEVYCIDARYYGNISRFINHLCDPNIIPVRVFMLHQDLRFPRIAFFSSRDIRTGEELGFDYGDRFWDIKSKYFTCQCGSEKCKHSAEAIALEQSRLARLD
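Compounds were preincubated with 20 nM G9a for 15 min, after which biotinylated H3K9 peptide (500 nM) and SAM (20 uM) started a 2 h room-temperature reaction. Monomethylated product was quantified by antibody-based AlphaScreen chemiluminescence.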
GRP78 ERSR act – inducers of ER stress response in human glioma cells; hit rate 0.02% among 420,000; U87-MG GRP78 promoter luciferase reporter, 16 h; Potency, µM, actives largely listed as activators; note: series mostly up to about 76 µM; nearly all actives have a fitted effect of over 35% in size
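Stably transfected U87-MG human glioma cells carrying a GRP78-based luminescent sensor were seeded at 1000 cells/well, pin-dosed with compounds and incubated 16 h. Luciferase reagent was then added, and end-point luminescence was read after 10 min at room temperature.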
ALOX12 inh – blocks human arachidonate 12S-lipoxygenase; AID 1671190; hit rate 1.1% among 580,000; purified 12hLO, xylenol orange hydroperoxide absorbance; Potency, µM (titrated, usually from 108 µM), usual class: inhibitors; P18054
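Hydroperoxide product was detected by ferrous iron/xylenol orange as the 573 to 405 nm absorbance ratio. Arachidonic acid at 40 uM (final) was turned over for 30 min at room temperature by 150 nM human 12hLO, pH 7.0 Hepes buffer, after 15 min compound preincubation.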
Numbers stand for hits; [ ] = another dose, or the depositor's remark. Calls come from the whole dose curve; as a rule, active = well fitted curve in the direction sought with a large enough effect; inconclusive = small, poorly fitted or top-dose-only effect, or another doubt; inactive = no such curve, though single readings can be large; an effect the other way counts as inactive or inconclusive.

Screening CCC(C(=O)Nc1sccc1C#N)c1ccccc1 (configuration not stated) returned ALOX12 inh inactive.
For CC1(C)NC(C(=O)O)Cc2c1[nH]c1ccccc21 (configuration not stated) the results were Sfp inh inactive, VDR inhibitor inactive, G9a block 25µM, GRP78 ERSR act inactive and ALOX12 inh inconclusive.
For COc1cccc(CNC(=O)[C@H](CCSC)NC(=O)N2CCn3c2nc2ccccc23)c1 the results were Sfp inh inactive, VDR inhibitor inactive, G9a block 50.1µM, GRP78 ERSR act inactive and ALOX12 inh inactive.
For CC(C)C(NC(=O)C1O[C@@H]2OC(C)(C)O[C@@H]2[C@H]2OC(C)(C)O[C@@H]12)C(=O)O (some centres not stated) the results were ALOX12 inh inactive.
`Cc1ccccc1NC(=O)Nc1ccc2nc(N3CCN(C)CC3)cc(C)c2c1` gave VDR inhibitor inactive, G9a block inactive, GRP78 ERSR act inactive and ALOX12 inh inconclusive.
COc1ccc(S(=O)(=O)N2CCCC(C(=O)NCc3ccccn3)C2)cc1 (configuration not stated) was read as Sfp inh inactive, VDR inhibitor inactive, G9a block inactive, GRP78 ERSR act inactive and ALOX12 inh inconclusive.
For CC(=O)Nc1ccc(C(=O)Nc2nc(-c3ccccn3)cs2)cc1 the results were Sfp inh 16µM, VDR inhibitor inactive, G9a block inconclusive, GRP78 ERSR act inactive and ALOX12 inh inactive.
For Cc1cccc(Nc2nc(-c3ccccc3)cs2)c1C the results were ALOX12 inh inactive.
Screening CCOC(=O)N1CCC(N2C(=O)c3ccccc3C2Nc2ccc3c(c2)OCCO3)CC1 (configuration not stated) returned Sfp inh inactive, VDR inhibitor inactive, G9a block 50µM, GRP78 ERSR act inactive and ALOX12 inh inactive.
For Cc1ccc(-c2nnc(SCC(=O)N3CCCC3)o2)cc1C the results were Sfp inh inactive, VDR inhibitor inactive, G9a block 50µM, GRP78 ERSR act inactive and ALOX12 inh inconclusive.
`CCOc1ccc(Nc2oc(-c3ccc(OCC)cc3)nc2C#N)cc1` gave ALOX12 inh inactive.
Cc1cc(C(=O)N2CCN(S(=O)(=O)c3ccc(C#N)cc3)CC2)c(C)n1C(C)C was read as ALOX12 inh inactive.
Screening Cc1ccc(/C=C/C(=O)Nc2cccc3cccnc23)o1 returned Sfp inh inactive, VDR inhibitor inactive, G9a block inconclusive, GRP78 ERSR act inactive and ALOX12 inh inactive.
For COc1ccc(NC(=O)c2nc(-c3ccc(C)cc3)n3c2CCCCC3)c(OC)c1 the results were VDR inhibitor inactive, G9a block inactive, GRP78 ERSR act inactive and ALOX12 inh inactive.
`CCOC(=O)C1CCN(C(=O)c2cc(-c3ccncc3)cn2Cc2ccccc2C)CC1` gave ALOX12 inh inactive.
For COc1cc(C)cc2oc(=O)c(CC(=O)NCCCOC(C)C)c(C)c12 the results were ALOX12 inh inactive.
`CCOc1cc(/C=C/c2nc3ccccc3s2)ccc1O` gave ALOX12 inh 39.8µM.
N#CC1=C(N)Oc2cc(O)ccc2C1c1cccs1 (configuration not stated) was read as Sfp inh inconclusive, VDR inhibitor inactive, G9a block 56.2µM, GRP78 ERSR act inactive and ALOX12 inh inconclusive.
Screening CC(=O)C1=C(C)NC(SCC(=O)c2ccc(F)cc2)=C(C#N)C1CC(C)C (configuration not stated) returned Sfp inh 14.1µM, VDR inhibitor inactive, G9a block 3.55µM, GRP78 ERSR act inactive and ALOX12 inh inconclusive.
Screening CCOc1ccc(NC(=S)Nc2cccc3cnccc23)cc1 returned Sfp inh inconclusive, VDR inhibitor inactive, G9a block inconclusive, GRP78 ERSR act inactive and ALOX12 inh inactive.
`COc1ccc(-c2n(CC(=O)OC3CC(C)CCC3C(C)C)c3ccccc3[n+]2C)cc1` (configuration not stated) gave Sfp inh inactive, VDR inhibitor inactive, G9a block 1.12µM, GRP78 ERSR act inactive and ALOX12 inh inactive.
CCC(=O)N1CCC2(CC1)NCCc1c2[nH]c2ccccc12 was read as ALOX12 inh inactive.
`Clc1cccc(Cl)c1C1Nc2cccc3cccc(c23)N1` gave Sfp inh inconclusive, VDR inhibitor inactive, G9a block 16µM, GRP78 ERSR act inactive and ALOX12 inh inconclusive.
Screening CCOc1ccc(NC(=S)N(CCCN2CCCC2)Cc2cccn2Cc2ccc(Cl)cc2)cc1 returned Sfp inh inactive, VDR inhibitor inactive, G9a block 40µM, GRP78 ERSR act inactive and ALOX12 inh inactive.
Cc1ccc(CN2CCN(C(=O)c3ccco3)CC2)cc1 was read as Sfp inh inactive, VDR inhibitor inactive, G9a block inactive, GRP78 ERSR act inactive and ALOX12 inh inactive.
For COC(=O)c1ccc(COC(=O)C23CC4CC(CC(O)(C4)C2)C3)cc1 the results were ALOX12 inh inactive.
For CCOC(=O)c1ccc2c(c1)C1C=CCC1C(C(=O)OCC)N2 (configuration not stated) the results were Sfp inh 44.7µM, VDR inhibitor inactive, G9a block 11.2µM, GRP78 ERSR act inactive and ALOX12 inh inconclusive.
For O=C(Cc1c[nH]c2ccccc12)N1CCC(N2C(=O)C(O)C23CCCCC3)CC1 (configuration not stated) the results were ALOX12 inh inactive.
`Cn1cccc1/C=N/NC(N)=S` gave Sfp inh 56µM, VDR inhibitor inactive, G9a block inconclusive, GRP78 ERSR act inactive and ALOX12 inh inactive.
CN(C)c1cccc(C(=O)Nc2nnc(Cc3ccccc3)s2)c1 was read as Sfp inh inactive, VDR inhibitor inactive, G9a block 39.8µM, GRP78 ERSR act inactive and ALOX12 inh inconclusive.
CCn1c(-c2ccc(OC)c(O)c2)nc2c1c(=O)[nH]c(=O)n2Cc1ccccc1 was read as ALOX12 inh inactive.
Screening Cc1cc2nn(-c3ccccc3)nc2cc1NC(=O)Cc1ccc(Cl)cc1 returned VDR inhibitor inactive, G9a block 14.1µM, GRP78 ERSR act inactive and ALOX12 inh inactive.
For CCc1sc(NC(C)=O)nc1-c1ccccc1 the results were Sfp inh inactive, VDR inhibitor inactive, G9a block inactive, GRP78 ERSR act inactive and ALOX12 inh inactive.
CCc1noc(CN2CCN(c3cc(C)nc(C(C)C)n3)CC2)n1 was read as ALOX12 inh inactive.
CCOC(=O)C1CCCN(Cc2ccc(OCc3ccccc3)c(OC)c2)C1 (configuration not stated) was read as Sfp inh inconclusive, VDR inhibitor inactive, G9a block inactive[0.501 µM], GRP78 ERSR act inactive and ALOX12 inh 0.56µM.
CC1=C[C@@H](CN2CCN(c3ccc(F)cc3)CC2)[C@H](C(C)C)C[C@H]1Cc1nnc(-c2cncn2C)o1 was read as ALOX12 inh inactive.
`O=C(COC(=O)CSc1ccc([N+](=O)[O-])cc1)NC1CCCCCCC1` gave VDR inhibitor inconclusive, G9a block 45µM, GRP78 ERSR act inactive and ALOX12 inh inconclusive.
COc1cc(-c2cc3nc(NC4CCCCC4)ccn3n2)cc(OC)c1OC was read as GRP78 ERSR act inactive and ALOX12 inh inactive.

From PubChem
